Source: the supplement of paper PMC10849652
Of roughly 8,800 targets only a part is listed; those with a hit were picked by preference. About 0.5% of all pairs of compound and target were hits. Unmarked numbers belong to inactive results.

Each target was assayed with CC1=C(SC2=C1C(=N[C@H](C3=NN=C(N32)C)CC(=O)N)C4=CC=C(C=C4)Cl)C (assay: log2 fold change, soluble protein after heating vs DMSO (PISA); higher = thermal stabilisation; K562 lysate, 10 uM; active = over 0.2 and 3.5 SD of the protein, either way, in both replicates (recomputed)).
Procedure, shortened: (§1)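 Dounce homogenisation of K562 pellets in PBS pH 7.4 with 1 mM MgCl2 produced a crude extract, used at 1 mg/mL protein. Exposure to 10 μM compound lasted 30 min, and aliquots were then heated for 3 min across 48°C-58°C, pooled and brought to 0.5% NP-40 at 4°C. The supernatant after 21,000xg for 90 min was quantified by TMTpro 16plex LC-MS/MS with channel sums equalised. Duplicate values are given as log-two fold change in thermal stability relative to solvent controls.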

Chain of UniProt Q15398 (Q15398 whole entry, looked up): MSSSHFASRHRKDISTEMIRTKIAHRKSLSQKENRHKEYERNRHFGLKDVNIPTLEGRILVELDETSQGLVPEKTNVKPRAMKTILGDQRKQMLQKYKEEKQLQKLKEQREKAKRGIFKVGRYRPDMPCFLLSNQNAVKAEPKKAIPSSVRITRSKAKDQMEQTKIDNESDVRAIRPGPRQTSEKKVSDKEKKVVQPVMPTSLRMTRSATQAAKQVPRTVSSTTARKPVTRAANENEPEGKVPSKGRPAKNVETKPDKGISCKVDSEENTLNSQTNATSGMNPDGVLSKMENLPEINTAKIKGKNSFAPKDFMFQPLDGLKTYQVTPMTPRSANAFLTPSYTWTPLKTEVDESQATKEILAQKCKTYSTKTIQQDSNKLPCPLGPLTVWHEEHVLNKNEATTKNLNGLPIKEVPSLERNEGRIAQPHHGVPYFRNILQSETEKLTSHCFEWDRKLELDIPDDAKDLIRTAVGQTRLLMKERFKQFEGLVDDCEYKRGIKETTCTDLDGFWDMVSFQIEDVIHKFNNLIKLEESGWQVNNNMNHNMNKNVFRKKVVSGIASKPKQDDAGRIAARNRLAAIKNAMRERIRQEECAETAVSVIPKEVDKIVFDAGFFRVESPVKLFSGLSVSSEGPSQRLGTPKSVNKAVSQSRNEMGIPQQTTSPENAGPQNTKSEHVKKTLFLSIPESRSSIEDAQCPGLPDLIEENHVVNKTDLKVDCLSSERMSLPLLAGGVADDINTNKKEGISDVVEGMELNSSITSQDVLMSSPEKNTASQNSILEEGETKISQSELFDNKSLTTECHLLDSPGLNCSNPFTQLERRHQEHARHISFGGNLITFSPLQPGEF
Chain of UniProt Q6P3W2 (Q6P3W2 whole entry, looked up): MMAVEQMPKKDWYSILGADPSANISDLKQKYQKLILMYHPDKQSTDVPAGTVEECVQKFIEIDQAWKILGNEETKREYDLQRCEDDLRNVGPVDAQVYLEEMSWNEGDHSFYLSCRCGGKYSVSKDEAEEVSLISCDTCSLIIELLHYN
Chain of UniProt Q14203 (Q14203 whole entry, looked up): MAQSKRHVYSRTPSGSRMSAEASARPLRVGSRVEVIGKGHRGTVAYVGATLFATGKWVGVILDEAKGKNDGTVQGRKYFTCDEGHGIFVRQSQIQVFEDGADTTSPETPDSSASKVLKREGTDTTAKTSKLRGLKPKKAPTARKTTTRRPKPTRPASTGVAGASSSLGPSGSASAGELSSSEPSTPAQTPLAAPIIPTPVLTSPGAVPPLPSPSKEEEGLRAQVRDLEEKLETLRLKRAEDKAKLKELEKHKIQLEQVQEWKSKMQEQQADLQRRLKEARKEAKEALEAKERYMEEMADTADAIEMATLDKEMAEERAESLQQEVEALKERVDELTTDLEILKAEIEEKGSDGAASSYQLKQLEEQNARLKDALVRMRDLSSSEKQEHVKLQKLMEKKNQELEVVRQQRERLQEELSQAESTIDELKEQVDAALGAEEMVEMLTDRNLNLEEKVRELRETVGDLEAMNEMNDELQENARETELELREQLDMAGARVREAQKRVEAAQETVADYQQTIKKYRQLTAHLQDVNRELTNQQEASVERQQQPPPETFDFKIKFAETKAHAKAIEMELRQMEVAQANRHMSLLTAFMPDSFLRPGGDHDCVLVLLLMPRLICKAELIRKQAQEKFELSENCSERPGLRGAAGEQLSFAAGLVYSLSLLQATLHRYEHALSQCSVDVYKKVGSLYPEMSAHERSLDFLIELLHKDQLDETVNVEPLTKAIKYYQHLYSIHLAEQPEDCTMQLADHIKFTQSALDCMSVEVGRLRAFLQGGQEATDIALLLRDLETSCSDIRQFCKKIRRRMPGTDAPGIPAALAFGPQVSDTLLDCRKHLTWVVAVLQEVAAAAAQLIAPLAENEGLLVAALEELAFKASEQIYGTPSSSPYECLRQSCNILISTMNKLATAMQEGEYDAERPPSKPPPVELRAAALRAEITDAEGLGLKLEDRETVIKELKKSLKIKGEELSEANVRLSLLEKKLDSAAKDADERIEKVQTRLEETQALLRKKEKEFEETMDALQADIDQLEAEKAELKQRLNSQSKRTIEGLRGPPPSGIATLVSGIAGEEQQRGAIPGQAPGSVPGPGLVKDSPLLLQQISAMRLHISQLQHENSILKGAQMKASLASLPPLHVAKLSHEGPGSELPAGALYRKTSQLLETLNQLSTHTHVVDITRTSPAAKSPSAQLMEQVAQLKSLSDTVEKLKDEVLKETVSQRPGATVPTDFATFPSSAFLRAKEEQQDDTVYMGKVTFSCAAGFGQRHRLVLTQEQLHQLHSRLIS
Chain of UniProt Q9NYP3 (Q9NYP3 whole entry, looked up): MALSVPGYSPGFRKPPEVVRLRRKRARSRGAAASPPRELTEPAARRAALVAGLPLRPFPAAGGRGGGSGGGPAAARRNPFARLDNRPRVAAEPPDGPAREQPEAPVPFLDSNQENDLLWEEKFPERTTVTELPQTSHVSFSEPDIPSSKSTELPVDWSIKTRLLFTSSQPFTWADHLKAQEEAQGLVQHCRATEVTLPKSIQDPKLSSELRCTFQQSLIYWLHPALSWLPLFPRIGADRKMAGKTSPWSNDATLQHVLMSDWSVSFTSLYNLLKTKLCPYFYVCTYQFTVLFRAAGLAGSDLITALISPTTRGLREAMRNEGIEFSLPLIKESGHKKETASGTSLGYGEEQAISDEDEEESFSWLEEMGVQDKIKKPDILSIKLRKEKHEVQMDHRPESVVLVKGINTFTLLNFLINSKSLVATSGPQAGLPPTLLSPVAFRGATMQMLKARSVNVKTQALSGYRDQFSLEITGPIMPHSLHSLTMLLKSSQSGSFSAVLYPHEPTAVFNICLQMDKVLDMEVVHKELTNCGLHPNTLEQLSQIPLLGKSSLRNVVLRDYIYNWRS
Chain of UniProt P57737 (P57737 whole entry, looked up): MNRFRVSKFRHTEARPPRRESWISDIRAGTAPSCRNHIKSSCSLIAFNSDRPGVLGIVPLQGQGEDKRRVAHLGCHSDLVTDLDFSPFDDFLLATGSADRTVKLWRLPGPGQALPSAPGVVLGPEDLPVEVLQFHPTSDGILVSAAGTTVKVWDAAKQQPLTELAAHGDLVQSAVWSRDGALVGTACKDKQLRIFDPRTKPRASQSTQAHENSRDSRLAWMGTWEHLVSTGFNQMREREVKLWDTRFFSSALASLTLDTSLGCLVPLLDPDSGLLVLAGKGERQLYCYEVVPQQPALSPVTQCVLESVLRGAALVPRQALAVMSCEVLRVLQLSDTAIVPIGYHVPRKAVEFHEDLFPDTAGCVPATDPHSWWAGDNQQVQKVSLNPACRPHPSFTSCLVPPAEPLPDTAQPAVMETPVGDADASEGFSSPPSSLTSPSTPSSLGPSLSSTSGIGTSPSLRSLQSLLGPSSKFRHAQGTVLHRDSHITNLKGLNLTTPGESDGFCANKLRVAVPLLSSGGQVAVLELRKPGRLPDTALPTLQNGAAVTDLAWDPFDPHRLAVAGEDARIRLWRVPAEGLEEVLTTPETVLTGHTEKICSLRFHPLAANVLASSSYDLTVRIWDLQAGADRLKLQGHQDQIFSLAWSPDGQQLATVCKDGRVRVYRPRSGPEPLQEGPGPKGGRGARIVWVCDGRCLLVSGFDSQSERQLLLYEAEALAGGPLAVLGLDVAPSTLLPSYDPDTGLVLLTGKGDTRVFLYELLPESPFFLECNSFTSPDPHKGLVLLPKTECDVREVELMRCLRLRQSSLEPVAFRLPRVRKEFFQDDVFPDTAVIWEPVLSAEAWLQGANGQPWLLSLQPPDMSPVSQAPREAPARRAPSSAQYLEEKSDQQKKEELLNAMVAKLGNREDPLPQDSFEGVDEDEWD
Chain of UniProt P51530 (P51530 whole entry, looked up): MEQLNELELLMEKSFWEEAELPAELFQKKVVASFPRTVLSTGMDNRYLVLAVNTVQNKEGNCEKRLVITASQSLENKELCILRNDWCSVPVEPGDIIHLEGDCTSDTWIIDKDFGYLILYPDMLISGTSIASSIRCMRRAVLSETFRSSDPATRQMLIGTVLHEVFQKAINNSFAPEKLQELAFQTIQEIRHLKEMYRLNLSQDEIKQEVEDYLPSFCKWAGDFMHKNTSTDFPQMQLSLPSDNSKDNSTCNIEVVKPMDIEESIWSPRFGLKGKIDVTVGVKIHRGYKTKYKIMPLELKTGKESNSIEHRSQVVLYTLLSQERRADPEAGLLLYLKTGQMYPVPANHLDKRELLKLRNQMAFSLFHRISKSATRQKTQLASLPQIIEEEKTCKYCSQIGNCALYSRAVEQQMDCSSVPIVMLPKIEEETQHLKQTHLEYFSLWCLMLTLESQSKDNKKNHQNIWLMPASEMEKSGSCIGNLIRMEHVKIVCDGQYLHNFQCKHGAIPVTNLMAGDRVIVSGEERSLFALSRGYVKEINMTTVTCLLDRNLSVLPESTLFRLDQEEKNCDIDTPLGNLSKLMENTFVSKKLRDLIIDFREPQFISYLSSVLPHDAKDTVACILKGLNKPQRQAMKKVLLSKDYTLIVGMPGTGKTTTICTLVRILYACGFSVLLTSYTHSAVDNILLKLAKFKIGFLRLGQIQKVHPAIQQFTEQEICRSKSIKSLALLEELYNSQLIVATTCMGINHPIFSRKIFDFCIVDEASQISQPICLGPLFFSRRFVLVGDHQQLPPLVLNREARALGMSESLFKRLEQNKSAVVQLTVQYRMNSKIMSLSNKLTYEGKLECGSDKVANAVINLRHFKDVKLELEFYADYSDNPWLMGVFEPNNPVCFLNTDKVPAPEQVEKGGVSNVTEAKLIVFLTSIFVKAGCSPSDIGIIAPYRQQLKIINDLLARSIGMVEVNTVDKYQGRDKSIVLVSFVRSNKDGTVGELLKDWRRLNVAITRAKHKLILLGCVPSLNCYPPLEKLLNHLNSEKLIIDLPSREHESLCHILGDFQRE
Chain of UniProt P24311 (P24311 whole entry, looked up): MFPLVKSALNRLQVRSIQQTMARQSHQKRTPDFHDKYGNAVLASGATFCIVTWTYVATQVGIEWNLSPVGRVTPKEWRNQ
Chain of UniProt O14810 (O14810 whole entry, looked up): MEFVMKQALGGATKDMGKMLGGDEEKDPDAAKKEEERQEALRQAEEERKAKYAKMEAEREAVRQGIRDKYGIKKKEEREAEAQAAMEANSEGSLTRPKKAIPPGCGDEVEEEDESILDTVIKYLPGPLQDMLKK

| Target | log2 fold change |
| --- | --- |
| CRLS1 (UniProt Q9UJA2) | 0.044 |
| CNTN4 (UniProt Q8IWV2) | 0.073 |
| CSRP2 (UniProt Q16527) | -0.018 |
| CYP4V2 (UniProt Q6ZWL3) | 0.188 |
| CSDE1 isoform 3 (UniProt O75534) | -0.098 |
| COL6A3 (UniProt P12111) | -0.04 |
| DHRS13 (UniProt Q6UX07) | 0.059 |
| CHMP4A (UniProt H0YIN6) | 0.166 |
| CLASP2 (UniProt O75122) | -0.248 |
| DDR1 isoform 5 (UniProt Q08345) | 0.057 |
| DLGAP5 isoform 3 (UniProt Q15398) | 0.031 |
| DONSON (UniProt Q9NYP3) | 0.068 |
| CLIP1 isoform 2 (UniProt P30622) | -0.03 |

These targets were tested with CC1=C2C(=CC=C1)N=C(N(C2=O)C3=CC=CC=C3C)CN4C=NC5=C(N=CN=C54)N in the same assay as above.
Procedure, shortened: as §1

| Target | log2 fold change |
| --- | --- |
| CNNM2 (UniProt Q9H8M5) | 0.041 |
| CYP2S1 isoform 2 (UniProt Q96SQ9) | 0.033 |
| CLASP1 isoform 4 (UniProt Q7Z460) | 0.056 |
| COL12A1 (UniProt Q99715) | 0.08 |
| CNTN4 (UniProt Q8IWV2) | 0.105 |
| DESI2 (UniProt Q9BSY9) | -0.142 |
| CPLX1 (UniProt O14810) | -0.08 |
| DDAH1 (UniProt O94760) | 0.005 |
| DCTN1 isoform 4 (UniProt Q14203) | 0.013 |
| CUX1 isoform 2 (UniProt Q13948) | 0.03 |
| DNAJC24 (UniProt Q6P3W2) | 0.007 |
| COX7B (UniProt P24311) | -0.031 |
| CHFR (UniProt Q96EP1) | 0.027 |
| CORO7 (UniProt P57737) | 0.18 |
| DALRD3 (UniProt Q5D0E6) | 0.193 |
| DHX32 (UniProt Q7L7V1) | -0.086 |
| CLASP2 (UniProt O75122) | -0.105 |
| DNA2 (UniProt P51530) | 0.047 |
| CNK3/IPCEF1 isoform 2 (UniProt G9CGD6) | -0.032 |
| CLIP1, A0A3B3ITA2 | 0.035 |
| DAPK1 isoform 3 (UniProt P53355) | 0.035 |

These targets were tested with Cc1sc2c(c1C)C(c1ccc(Cl)cc1)=N[C@@H](CC(=O)OC(C)(C)C)c1nnc(C)n1-2 in the same assay as above.
Procedure, shortened: as §1

| Target | log2 fold change |
| --- | --- |
| CNNM2 (UniProt Q9H8M5) | 0.034 |
| CYP2S1 isoform 2 (UniProt Q96SQ9) | -0.123 |
| COL12A1 (UniProt Q99715) | -0.078 |
| CPLX1 (UniProt O14810) | -0.239 |
| DDAH1 (UniProt O94760) | 0.15 |
| CYP4V2 (UniProt Q6ZWL3) | 0.035 |
| DCTN1 isoform 4 (UniProt Q14203) | -0.13 |
| CUX1 isoform 2 (UniProt Q13948) | 0.075 |
| DNAJC24 (UniProt Q6P3W2) | 0.024 |
| COX7B (UniProt P24311) | -0.027 |
| DNM2 isoform 4 (UniProt P50570) | 0.025 |
| CHFR (UniProt Q96EP1) | -0.056 |
| CORO7 (UniProt P57737) | 0.165 |
| COL6A3 (UniProt P12111) | -0.079 |
| CSNK1A1 isoform 3 (UniProt P48729) | 0.021 |
| DHRS13 (UniProt Q6UX07) | -0.099 |
| CHMP4A (UniProt H0YIN6) | -0.222 |
| DDR1 isoform 5 (UniProt Q08345) | -0.09 |
| DNA2 (UniProt P51530) | 0.072 |
| CNK3/IPCEF1 isoform 2 (UniProt G9CGD6) | 0 |
| DLGAP5 isoform 3 (UniProt Q15398) | -0.036 |
| DONSON (UniProt Q9NYP3) | 0.013 |
| DAPK1 isoform 3 (UniProt P53355) | 0.013 |
| CLIP1 isoform 2 (UniProt P30622) | 0.009 |

What follows are targets tested with c1ccc([C@@H]2C[C@H]2NC2CCNCC2)cc1 in the same assay as above.
Procedure, shortened: as §1

| Target | log2 fold change |
| --- | --- |
| CNNM2 (UniProt Q9H8M5) | 0.014 |
| CRLS1 (UniProt Q9UJA2) | 0.065 |
| CNTN4 (UniProt Q8IWV2) | -0.319 |
| CSRP2 (UniProt Q16527) | 0.003 |
| DESI2 (UniProt Q9BSY9) | -0.038 |
| DDAH1 (UniProt O94760) | -0.072 |
| DCTN1 isoform 4 (UniProt Q14203) | -0.452 |
| CUX1 isoform 2 (UniProt Q13948) | 0.193 |
| DNAJC24 (UniProt Q6P3W2) | 0.055 |
| COX7B (UniProt P24311) | -0.075 |
| DNM2 isoform 4 (UniProt P50570) | -0.043 |
| CORO7 (UniProt P57737) | 0.164 |
| CSDE1 isoform 3 (UniProt O75534) | 0.043 |
| COL6A3 (UniProt P12111) | 0.13 |
| DALRD3 (UniProt Q5D0E6) | 0.137 |
| DHX32 (UniProt Q7L7V1) | -0.009 |
| CHMP4A (UniProt H0YIN6) | -0.12 |
| CLASP2 (UniProt O75122) | 0.002 |
| DDR1 isoform 5 (UniProt Q08345) | 0.135 |
| DNA2 (UniProt P51530) | 0.026 |
| CNK3/IPCEF1 isoform 2 (UniProt G9CGD6) | -0.817 |
| DLGAP5 isoform 3 (UniProt Q15398) | 0.021 |
| DONSON (UniProt Q9NYP3) | -0.243 |
| CLIP1, A0A3B3ITA2 | -0.123 |
| DAPK1 isoform 3 (UniProt P53355) | 0.039 |
| CLIP1 isoform 2 (UniProt P30622) | -0.002 |
